# Laboratory results from PubChem BioAssay (NCATS).
# Results filed as inconclusive are left out. Unmarked numbers belong to inactive results. Activity calls are given as the source filed them. The call rests on the fitted dose curve; in most records, active means well fitted activation curve with a large enough effect; inconclusive means small, poorly fitted or top-dose-only effect, or another doubt; inactive means no such curve, though single readings can be large or run the other way.
# Target: Rap guanine nucleotide exchange factor 3 (Homo sapiens) (UniProt O95398)
# Assay: Counterscreen qHTS for agonist of cAMP-regulated guanine nucleotide exchange factor 3 (EPAC1) (AID 1645889); further: nearly all actives have a fitted effect of over 40% in size; on activation: % of control where 0% means no effect
# Details: EPAC1 Rap1B-BODIPY-GDP exchange, fluorescence; series mostly up to 154 µM; activation: at the top concentration
# Description: Assay Provider (PI): Xiaodong Cheng Ph.D. The University of Texas Medical Branch, […], TX MLPCN Grant: NS066510 In multi-cellular eukaryotic organisms, the effects of cAMP are transduced by two ubiquitously-expressed intracellular cAMP receptors, the classic protein kinase A/cAMP-dependent protein kinase (PKA/cAPK) and the more recently discovered exchange protein directly activated by cAMP/cAMP-regulated guanine nucleotide exchange factor (EPAC/cAMP-GEF). Both PKA and EPAC are ubiquitously expressed in all tissues, and an increase in intracellular cAMP levels will lead to the activation of both PKA and EPAC. Therefore, careful dissections of the individual role and relative contribution of EPAC and PKA within the overall cAMP signaling in various model systems are critical for further elucidating the mechanism of cAMP signaling. To date no EPAC-specific antagonists and agonist, as well as isoform-specific agonists have been reported, and developing EPAC-specific pharmacological probes to determine the physiological functions that EPAC play in the overall cAMP-mediated signaling remains a major challenge within the research field. Furthermore, identified regulators of EPAC may lead to new mechanism-based therapeutic strategies specifically targeting the EPAC / cAMP-signaling components as EPAC has been implicated to play important roles in major human pathological conditions such as diabetes, heart disease, and cancer. This qHTS will be used to screen the Molecular Libraries Small Molecule Repository (MLSMR) as a concentration-titration series using the NCGC unique quantitative screening (qHTS) platform to find activators for EPAC1. In addition, this assay will also be used as a counterscreen for the EPAC2 qHTS. This fluorescent based assay is developed and validated for EPAC1 that measures exchange using EPAC effector Rap1 complex with BODIPY-GDP, a GDP analog with a tethered fluorophores. Activators are identified by monitoring the change in fluorescence signal as the exchanged free BODIPY-GDP has a reduced fluorescence compared to Rap1-bound BODIPY-GDP. Increase in signal (activation) is the desired outcome for the EPAC1 agonist while no activity in this assay is desired for the EPAC2 agonist counterscreen. Reference: [1] de Rooij, J., Zwartkruis, F. J., Verheijen, M. H., Cool, R. H., Nijman, S. M., Wittinghofer, A., and Bos, J.L. (1998) Nature 396, 474-477. Kawasaki, H., Springett, G. M., Mochizuki, N., Toki, S., Nakaya, M., Matsuda, M., Housman, D. E., and Graybiel, A. M. (1998) Science 282, 2275-2279.
# EPAC1 Counterscreen PROTOCOL TABLE SEQUENCE No. (e.g., 1, 2, 3, etc.); […] (e.g., Cells, Incubation, Reagent, etc.); VALUE and DESCRIPTION. 1. Reagent. 3 uL. [1x] 250 nM Rap1B-BODIPY-GDP, and 50 uM GDP. 2a. Compound. 23 nL. Control 6,572 uM cAMP (working concentration). 2b, 2c. Compound. 23 nL. Control activator and inhibitor; 234 - 30,000 uM cAMP and 16.4 - 10,000 uM. 2d. Compound. 46 nL. MLSMR follow-up library; 0.64 - 10,000 uM. 3. Time. 15 sec, 1000rpm. Centrifuge. 4. Time. 5 min. Incubation at room temperature. 5. Detector. Fluorescence. (Read 1), Ex/Em = 480 nm / 540 nm. 6. Time. 30 min. Incubation at room temperature. 7. Detector. Fluorescence. (Read 2), Ex/Em = 480 nm/ 540 nm. 8. Reagent. 1uL. Dispense either [4x] 10 uM cAMP or buffer. 9. Time. 15 sec, 1000 rpm. Centrifuge. 10. Time. 5 min. Incubation at room temperature. 11. Detector. Fluorescence. (Read 3), Ex/Em = 480 nm / 540 nm. 12. Time. 30 min. Incubation at room temperature. 13. Detector. Fluorescence. (Read 4), Ex/Em = 480 nm / 540 nm. NOTES (numbers refer to Sequence numbers above; values are from representative experiments) 1. Medium-binding black solid-bottom Greiner plates (789176-F). Dispense 3 uL of [1x] 250 nM Rap1B-BODIPY-GDP, and 50 uM GDP into columns 1 to 48. 2a. Control compound cAMP (6,572 uM, column 3, rows 1 to 32) single pin-transferred for a [final] of 50 uM. 2b. […]
# Potency means the concentration at half of the fitted maximal effect.
Structure (SMILES),activation,Potency
NNc1nc2c(Cl)ccc(Cl)c2s1,14.6%,
Cc1cc(=O)n(C2CCS(=O)(=O)C2)[nH]1 (stereo not given),,4.47 µM (active)
COC(=O)c1ccccc1NC(=O)CN1C(=O)COc2ccc(Cl)cc21,7.4%,
N#CC(C(=O)NCc1ccco1)c1nc2ccccc2nc1N1CCOCC1 (stereo not given),19.4% [at 30.8 µM],
Cc1cccc(C2c3[nH]c4ccccc4c3CCN2Cc2cccn2-c2ncccn2)c1 (stereo not given),17.6% [at 30.8 µM],
Cc1cc2oc(=O)c3c(c2cc1OC(=O)c1ccco1)CCCC3,19.5%,
CC1(C(=O)NS(=O)(=O)c2ccc3ccccc3c2)CCN1C(=O)C1(c2ccc(Cl)cc2)CCC1 (stereo not given),6.56%,
COC(=O)c1ccc(NC(=O)CCOc2ccccc2)cc1,-9.38%,
O=C(Nc1nncs1)c1ccccc1NS(=O)(=O)c1cccs1,8.65%,
O=C(CN(c1ccc(Cl)c(C(F)(F)F)c1)S(=O)(=O)c1ccccc1)N1CCc2ccccc2C1,-4.98%,
CCCN(CC(=O)Nc1ccccc1C)C(=O)C1CCN(S(=O)(=O)c2ccccc2C(F)(F)F)CC1,20.6%,
CCN(CC)c1ccc2cc(-c3nnc(-c4ccccc4)o3)c(=O)oc2c1,,15.8 µM (active)
CCOC(=O)C1CCCN(C(=O)C(C)(C)Oc2ccc(Cl)cc2)C1 (stereo not given),-3.47%,
COc1cc(O)cc(O)c1C(=O)/C=C/c1ccccc1,-12.4%,
Cc1ccc(Sc2ccc(S(=O)(=O)Nc3ccc(C(=O)O)cc3)cc2)cc1C,-8.99%,
CCOC(=O)C1=CCN(S(=O)(=O)c2ccc(C)cc2)C1c1cccs1 (stereo not given),22.8% [at 30.8 µM],
Cc1cn([C@H]2C[C@H](O)[C@@H](CCC(=O)NCc3ccc4c(c3)OCO4)O2)c(=O)[nH]c1=O,-10.7%,
CC(Sc1nncn1C)C(=O)Nc1nnc(C(C)C)s1 (stereo not given),3.18%,
CCc1cccc2cc3c(N)c(C(=O)Nc4ccc(S(=O)(=O)N5CCCC5)cc4)sc3nc12,4.84%,
CN(C(=O)COC(=O)/C=C/c1ccc2c(c1)OCO2)c1c(N)n(Cc2ccccc2)c(=O)[nH]c1=O,8.24%,

Structure (SMILES),activation,Potency
O=C(CCCc1ccccc1)NCc1cn2ccsc2n1,17.8%,
CCN(CC)c1nc(C)nc2c1sc(=S)n2C,-1.38%,
COc1ccc(OC)c(NC(=O)Cc2c(C(=O)O)n(C)c3ccc(C)cc23)c1,23.4%,
Cc1ccc(NC(=O)c2cccc(NC(=O)/C=C/c3ccco3)c2)cc1C,5.53% [at 30.8 µM],
O=C(COC(=O)Cc1ccc(Cl)cc1)Nc1ccc2[nH]c(=O)[nH]c2c1,-0.761% [at 30.8 µM],
CC1CCc2c(sc(NC(=O)Cc3ccccc3)c2C(=O)Nc2ccc(Cl)cc2)C1 (stereo not given),8.96%,
CCc1cc(C(=O)c2ccc(OC)cc2)c(NC(=O)CC(C)(C)CC(=O)O)s1,2.45%,
O=C(O)CN1C(=O)/C(=C\c2cccc(OCc3ccccc3F)c2)SC1=S,4.24%,
CCCC(=O)N1c2nc(C(C)C)nn2C2(CCCCC2)[C@@H]2CCCC[C@@H]21,23.7%,
CCOc1ccc(NC(=O)CN(C)C(=O)c2ccccc2SCc2c(C)noc2C)cc1OCC,18% [at 30.8 µM],
COc1cc(-c2c(CCO)sc3ccccc23)cc(OC)c1OC,8.02% [at 30.8 µM],
O=C(N/N=C/c1cn(-c2ccccc2)nc1-c1cccnc1)c1ccccc1,18.8% [at 30.8 µM],
S=C(NCCCN1CCOCC1)Nc1cccc(-c2nnc3n2CCCCC3)c1,10.2%,
CC(C)CC1C(=O)N(Cc2cn(CCC3OCCCO3)nn2)CCS(=O)(=O)N1Cc1ccc(-c2ccccc2)cc1 (stereo not given),24.7%,
C[C@@H](c1ccccc1)N1Cc2ccccc2Oc2cc(Br)ccc2S1(=O)=O,24%,
O=C(O)C(c1ccccc1)N1C(=O)/C(=C\c2ccc(O)c(O)c2)SC1=S (stereo not given),-12.7%,
CC1(C(=O)NS(=O)(=O)c2ccc(Cl)s2)CCN1C(=O)c1ccc(C2CCCCC2)cc1 (stereo not given),-4.08% [at 30.8 µM],
O=C1c2cc(O)c(O)cc2OC(c2ccc(O)c(O)c2)C1O (stereo not given),19.1%,
COc1ccc(/C=C2\SC(=S)N(NS(=O)(=O)c3ccc(C)cc3)C2=O)c(OC)c1,20% [at 30.8 µM],
CCC(C(=O)OC)n1c(-c2ccccc2)nc2ccccc2c1=O (stereo not given),15.4%,
